In PubChem BioAssay (EPA / NIEHS):
Several values for one entry are separate records, joined by “and”; a condition that tells them apart may be missing. Equal values may be shown once. Results filed as inconclusive are left out. Activity calls are given as the source filed them. How the source made its calls: active means hit-call score of the fitted dose curve at least 0.9, where 1 is the maximum; inconclusive means response in the unintended direction; inactive means score below 0.9.

What was measured:
[1] = target: chimpanzee Androgen Receptor (AR), AR (gene 747460) (UniProt O97775); test: NVS_NR_cAR: NovaScreen (NVS) Nuclear Receptor Binding Assay for chimpanzee Androgen Receptor (AR) (AID 2283346);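 further: radioligand displacement from AR measured by scintillation counting in a cell-free assay; a loss of bound radioligand signal versus DMSO counts as binding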
Outline: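 Cell-free competition binding with insect-cell (Sf9/Sf21) extracted chimpanzee AR; scintillation signal from lysate at 72 h. Screened in duplicate at 25 uM, then concentration-response for actives; fitting relative to DMSO.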

[2] = target: Bile acid receptor (Homo sapiens) (UniProt Q96RI1); test: NVS_NR_hFXR_Agonist: NovaScreen (NVS) Nuclear Receptor Binding Assay for human Farnesoid X Receptor Agonism (FXR) (AID 2283347)
Outline: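 Cell-free TR-FRET binding assay with extracted human FXR protein, agonist format, read 1 h after dosing. Primary screen at 25 uM single concentration in duplicate, actives retested in concentration series; gain of signal versus DMSO.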

[3] = target: Androgen Receptor/SRC-1 Co-activator, AR (gene 367) (UniProt P10275); test: OT_AR_ARSRC1_0960: Odyssey Thera (OT) 16-hour HEK293T Protein-Complementation Assay for Androgen Receptor/SRC-1 Co-activator (AID 2283353);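 further: actives raise the signal above DMSO so potency reflects increased AR and SRC-1 complex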
Outline: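 HEK293T cells stably expressing AR and SRC-1 fused to split Venus YFP fragments via (Gly4Ser)2 linkers were dosed for 16 h. Nuclear/cytoplasmic fluorescence ratio at 488 nm, ≥400 cells per image, fitted for gain of signal versus DMSO.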

[4] = target: human Peroxisome Proliferator-activated Receptor alpha (PPARa), PPARA (gene 5465) (UniProt Q07869); test: NVS_NR_hPPARa: NovaScreen (NVS) Nuclear Receptor Binding Assay for human Peroxisome Proliferator-activated Receptor alpha (PPARa) (AID 2283359);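 further: activity means loss of TR-FRET signal versus DMSO baseline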
Outline: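 Chemicals were first screened in duplicate at 25 uM, and active ones were retested across concentration series. Binding was monitored by TR-FRET one hour after dosing, with decreased signal against DMSO counted as activity.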

[5] = target: Estrogen receptor beta (Homo sapiens) (UniProt Q92731); test: OT_ER_ERbERb_0480: Odyssey Thera (OT) 8-hour HEK293T Protein-Complementation Assay for Estrogen Receptor-beta/-beta Homodimer (AID 2283357);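 further: active means signal gain over DMSO baseline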
Outline: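 Cells (HEK293T, stable ER-beta LBD PCA pair) are treated 8 hours, fixed and Draq5-stained; signal is fluorescence intensity increase relative to vehicle, fitted in the gain direction.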

[6] = target: bovine Estrogen Receptor (ER), ESR1 (gene 407238) (UniProt P49884); test: NVS_NR_bER: NovaScreen (NVS) Nuclear Receptor Binding Assay for bovine Estrogen Receptor (ER) (AID 2283345);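 further: actives lower the bound radioligand count which means they displace the ER ligand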
Outline: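 Cell-free radioligand binding with receptor from bovine uterine membranes, read by scintillation counting 18 h after dosing. Loss of specific binding was scored against DMSO; primary screen at 25 uM in duplicate, actives then run as concentration series.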

[7] = target: Estrogen receptor (Homo sapiens) (UniProt P03372); test: OT_ER_ERaERa_1440: Odyssey Thera (OT) 24-hour HEK293T Protein-Complementation Assay for Estrogen Receptor-alpha/-alpha Homodimer (AID 2283349);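 further: hits raise fluorescence above DMSO for agonists and antagonists alike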
Outline: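 Protein-fragment complementation between two human ERα ligand-binding domains (aa 310-547) in stably transfected HEK293T cells was monitored after 24 h treatment, using fluorescence intensity relative to vehicle controls.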

[8] = target: Estrogen receptor (Homo sapiens) (UniProt P03372); test: OT_ER_ERaERa_0480: Odyssey Thera (OT) 8-hour HEK293T Protein-Complementation Assay for Estrogen Receptor-alpha/-alpha Homodimer (AID 2283351);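 further: rise in fluorescence from reassembled reporter fragments on ERα LBD homodimer in nucleus or whole cell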
Outline: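 HEK293T cells stably expressing the human ERα ligand-binding domain (aa 310-547) as a homodimer PCA were dosed with compound for 8 h. Gain of fluorescence intensity versus DMSO vehicle was read by laser scanning cytometry.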

[9] = target: T1, Estrogen receptor (Homo sapiens) + Estrogen receptor beta (Homo sapiens) (UniProt P03372+Q92731); test: OT_ER_ERaERb_1440: Odyssey Thera (OT) 24-hour HEK293T Protein-Complementation Assay for Estrogen Receptor-alpha/-beta Homodimer (AID 2283356);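 further: heteromer of ER alpha and ER beta binding domains; hits raise reporter fluorescence and both agonists and antagonists give an increase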
Outline: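 HEK293T cells stably expressing a PCA pair of ERα LBD (aa 310-547) and ERβ LBD (aa 263-489) were dosed for 24 h. Fluorescence intensity increase versus DMSO vehicle was fitted as gain-of-signal.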

[10] = target: Estrogen receptor (Homo sapiens) (UniProt P03372); test: NVS_NR_hER: NovaScreen (NVS) Nuclear Receptor Binding Assay for human Estrogen Receptor (ER) (AID 2283348)
Outline: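 Scintillation signal from bound radioligand was measured 18 hours after chemical addition to cell-free MCF7 protein extracts, with DMSO as baseline. Activity was scored as signal loss; compounds ran first at 25 uM in duplicate.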

[11] = target: T1, Estrogen receptor (Homo sapiens) + Estrogen receptor beta (Homo sapiens); test: OT_ER_ERaERb_0480: Odyssey Thera (OT) 8-hour HEK293T Protein-Complementation Assay for Estrogen Receptor-alpha/-beta Heterodimer (AID 2283352)
Outline: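 HEK293T cells expressing ER-alpha/ER-beta LBD fusions to complementary reporter fragments were dosed with compound for 8 hours. Heterodimer formation was read as increased nuclear (agonist) or nuclear plus cytoplasmic (antagonist) mean fluorescence intensity versus DMSO vehicle.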

[12] = target: rat Mineralocorticoid Receptor (MR), Nr3c2 (gene 25672) (UniProt P22199); test: NVS_NR_rMR: NovaScreen (NVS) Nuclear Receptor Binding Assay for rat Mineralocorticoid Receptor (MR) (AID 2283355)
Outline: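 Adrenalectomized rat brain supernatant was dosed with test chemical, then radioligand binding was measured by scintillation counting at 24 h. Initial testing ran in duplicate at 25 uM, followed by concentration series for actives.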

Measured: AC50

Estrogen receptor (Homo sapiens), sequence (P03372 whole entry, looked up, the tested form may be a part): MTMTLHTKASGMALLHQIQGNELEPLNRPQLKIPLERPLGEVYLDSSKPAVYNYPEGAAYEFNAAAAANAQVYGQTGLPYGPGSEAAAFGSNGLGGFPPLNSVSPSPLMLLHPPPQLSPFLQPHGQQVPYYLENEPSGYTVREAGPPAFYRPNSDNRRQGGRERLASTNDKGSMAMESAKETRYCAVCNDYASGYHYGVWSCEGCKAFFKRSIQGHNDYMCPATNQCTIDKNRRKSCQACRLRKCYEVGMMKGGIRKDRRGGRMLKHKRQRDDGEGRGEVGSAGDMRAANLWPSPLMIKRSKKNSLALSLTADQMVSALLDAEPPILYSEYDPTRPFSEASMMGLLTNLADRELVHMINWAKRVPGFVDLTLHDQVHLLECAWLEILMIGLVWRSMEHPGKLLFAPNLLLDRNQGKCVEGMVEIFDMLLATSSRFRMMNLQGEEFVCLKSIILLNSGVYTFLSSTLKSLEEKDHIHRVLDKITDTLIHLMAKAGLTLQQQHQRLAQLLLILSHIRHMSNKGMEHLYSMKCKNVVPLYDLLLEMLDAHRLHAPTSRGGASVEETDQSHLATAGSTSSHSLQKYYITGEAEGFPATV
T1 sequence (P03372 whole entry, looked up, the tested form may be a part): as above
T1 sequence (Q92731 whole entry, looked up, the tested form may be a part): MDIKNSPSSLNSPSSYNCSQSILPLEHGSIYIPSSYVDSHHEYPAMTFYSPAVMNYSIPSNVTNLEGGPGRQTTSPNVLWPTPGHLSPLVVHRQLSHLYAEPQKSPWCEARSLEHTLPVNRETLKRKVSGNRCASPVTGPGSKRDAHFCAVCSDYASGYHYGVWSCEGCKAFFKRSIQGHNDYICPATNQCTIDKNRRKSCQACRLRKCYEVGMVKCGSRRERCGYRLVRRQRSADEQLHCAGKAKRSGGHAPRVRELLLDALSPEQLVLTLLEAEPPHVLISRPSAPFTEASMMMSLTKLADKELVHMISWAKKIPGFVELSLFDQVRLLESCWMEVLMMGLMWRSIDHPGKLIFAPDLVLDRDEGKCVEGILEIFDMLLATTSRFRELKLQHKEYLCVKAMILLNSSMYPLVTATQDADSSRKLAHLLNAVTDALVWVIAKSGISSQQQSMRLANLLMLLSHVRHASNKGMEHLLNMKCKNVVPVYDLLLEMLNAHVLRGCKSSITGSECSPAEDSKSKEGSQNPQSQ
chimpanzee Androgen Receptor (AR), AR (gene 747460), sequence (O97775 whole entry, looked up): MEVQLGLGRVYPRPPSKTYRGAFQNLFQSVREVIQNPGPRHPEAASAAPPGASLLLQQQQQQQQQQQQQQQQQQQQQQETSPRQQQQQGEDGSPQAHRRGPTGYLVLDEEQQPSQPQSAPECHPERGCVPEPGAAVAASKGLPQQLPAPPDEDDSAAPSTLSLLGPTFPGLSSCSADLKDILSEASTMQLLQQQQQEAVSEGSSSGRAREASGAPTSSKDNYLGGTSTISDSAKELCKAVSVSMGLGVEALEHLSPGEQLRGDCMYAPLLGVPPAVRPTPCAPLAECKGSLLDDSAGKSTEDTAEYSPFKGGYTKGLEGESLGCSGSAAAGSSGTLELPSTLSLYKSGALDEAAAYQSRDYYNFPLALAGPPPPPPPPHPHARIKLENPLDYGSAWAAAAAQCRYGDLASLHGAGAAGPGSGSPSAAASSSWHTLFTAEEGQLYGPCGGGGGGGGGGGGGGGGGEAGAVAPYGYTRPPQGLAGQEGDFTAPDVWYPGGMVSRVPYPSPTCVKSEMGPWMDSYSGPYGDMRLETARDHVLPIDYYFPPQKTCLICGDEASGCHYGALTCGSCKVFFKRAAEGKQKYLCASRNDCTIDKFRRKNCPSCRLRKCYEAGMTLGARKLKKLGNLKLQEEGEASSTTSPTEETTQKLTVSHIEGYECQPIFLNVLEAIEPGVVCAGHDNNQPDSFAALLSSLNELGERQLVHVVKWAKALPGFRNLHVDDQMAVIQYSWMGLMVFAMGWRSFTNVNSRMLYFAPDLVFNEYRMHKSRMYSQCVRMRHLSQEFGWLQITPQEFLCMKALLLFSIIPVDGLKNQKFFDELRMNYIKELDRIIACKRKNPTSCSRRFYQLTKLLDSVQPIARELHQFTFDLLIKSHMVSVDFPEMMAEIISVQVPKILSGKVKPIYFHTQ
Androgen Receptor/SRC-1 Co-activator, AR (gene 367), sequence (P10275 whole entry, looked up, the tested form may be a part): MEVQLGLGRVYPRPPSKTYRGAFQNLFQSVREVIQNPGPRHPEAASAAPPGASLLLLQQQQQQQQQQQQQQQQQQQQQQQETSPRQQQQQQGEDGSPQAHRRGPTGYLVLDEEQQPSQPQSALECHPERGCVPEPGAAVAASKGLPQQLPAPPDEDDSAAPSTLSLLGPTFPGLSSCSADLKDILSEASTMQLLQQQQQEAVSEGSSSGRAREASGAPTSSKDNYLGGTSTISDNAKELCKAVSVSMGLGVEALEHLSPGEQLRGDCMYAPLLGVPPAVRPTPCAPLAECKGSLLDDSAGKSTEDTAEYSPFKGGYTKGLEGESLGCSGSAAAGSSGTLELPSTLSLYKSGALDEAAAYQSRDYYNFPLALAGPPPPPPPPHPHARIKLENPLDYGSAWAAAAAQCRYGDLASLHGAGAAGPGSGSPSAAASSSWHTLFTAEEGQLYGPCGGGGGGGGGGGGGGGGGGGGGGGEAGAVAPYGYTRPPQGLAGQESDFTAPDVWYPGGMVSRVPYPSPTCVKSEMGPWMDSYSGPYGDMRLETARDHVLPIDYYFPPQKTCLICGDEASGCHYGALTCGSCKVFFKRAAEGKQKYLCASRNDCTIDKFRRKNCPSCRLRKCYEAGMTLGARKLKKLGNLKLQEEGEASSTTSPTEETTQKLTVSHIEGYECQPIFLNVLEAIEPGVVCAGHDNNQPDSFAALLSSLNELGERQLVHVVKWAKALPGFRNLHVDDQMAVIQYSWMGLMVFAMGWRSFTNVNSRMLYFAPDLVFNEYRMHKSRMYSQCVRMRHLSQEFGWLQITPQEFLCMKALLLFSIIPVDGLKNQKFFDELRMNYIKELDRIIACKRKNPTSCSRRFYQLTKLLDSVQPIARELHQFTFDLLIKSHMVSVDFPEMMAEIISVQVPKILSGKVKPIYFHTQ
Estrogen receptor beta (Homo sapiens), sequence (Q92731 whole entry, looked up, the tested form may be a part): as the sequence (Q92731 whole entry, looked up, the tested form may be a part) above
human Peroxisome Proliferator-activated Receptor alpha (PPARa), PPARA (gene 5465), sequence (Q07869 whole entry, looked up): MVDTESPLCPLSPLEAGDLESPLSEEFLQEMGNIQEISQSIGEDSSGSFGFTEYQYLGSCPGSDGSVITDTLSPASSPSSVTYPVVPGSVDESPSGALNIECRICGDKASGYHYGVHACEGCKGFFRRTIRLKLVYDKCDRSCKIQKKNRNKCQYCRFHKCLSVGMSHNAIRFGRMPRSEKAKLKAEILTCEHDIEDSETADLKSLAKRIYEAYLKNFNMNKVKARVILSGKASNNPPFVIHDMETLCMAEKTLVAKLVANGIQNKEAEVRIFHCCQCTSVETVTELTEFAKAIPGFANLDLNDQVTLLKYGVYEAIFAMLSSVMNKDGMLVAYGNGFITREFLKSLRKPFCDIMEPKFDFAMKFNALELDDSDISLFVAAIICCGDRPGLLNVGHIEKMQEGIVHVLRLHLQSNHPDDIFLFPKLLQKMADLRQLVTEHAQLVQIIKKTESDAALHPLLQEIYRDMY
Bile acid receptor (Homo sapiens), sequence (Q96RI1 whole entry, looked up): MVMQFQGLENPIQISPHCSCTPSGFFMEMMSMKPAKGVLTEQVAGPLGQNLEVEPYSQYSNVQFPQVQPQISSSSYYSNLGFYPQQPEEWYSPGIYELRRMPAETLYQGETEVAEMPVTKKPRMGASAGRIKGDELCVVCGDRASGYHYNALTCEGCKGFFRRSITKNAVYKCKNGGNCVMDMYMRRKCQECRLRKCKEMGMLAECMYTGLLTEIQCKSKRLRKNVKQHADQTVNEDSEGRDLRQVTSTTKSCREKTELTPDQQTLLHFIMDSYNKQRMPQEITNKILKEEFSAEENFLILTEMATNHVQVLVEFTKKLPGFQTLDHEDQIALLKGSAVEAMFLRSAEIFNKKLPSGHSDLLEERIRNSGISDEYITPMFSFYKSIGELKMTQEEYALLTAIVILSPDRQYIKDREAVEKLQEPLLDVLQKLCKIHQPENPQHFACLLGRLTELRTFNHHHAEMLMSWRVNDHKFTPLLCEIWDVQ
bovine Estrogen Receptor (ER), ESR1 (gene 407238), sequence (P49884 whole entry, looked up): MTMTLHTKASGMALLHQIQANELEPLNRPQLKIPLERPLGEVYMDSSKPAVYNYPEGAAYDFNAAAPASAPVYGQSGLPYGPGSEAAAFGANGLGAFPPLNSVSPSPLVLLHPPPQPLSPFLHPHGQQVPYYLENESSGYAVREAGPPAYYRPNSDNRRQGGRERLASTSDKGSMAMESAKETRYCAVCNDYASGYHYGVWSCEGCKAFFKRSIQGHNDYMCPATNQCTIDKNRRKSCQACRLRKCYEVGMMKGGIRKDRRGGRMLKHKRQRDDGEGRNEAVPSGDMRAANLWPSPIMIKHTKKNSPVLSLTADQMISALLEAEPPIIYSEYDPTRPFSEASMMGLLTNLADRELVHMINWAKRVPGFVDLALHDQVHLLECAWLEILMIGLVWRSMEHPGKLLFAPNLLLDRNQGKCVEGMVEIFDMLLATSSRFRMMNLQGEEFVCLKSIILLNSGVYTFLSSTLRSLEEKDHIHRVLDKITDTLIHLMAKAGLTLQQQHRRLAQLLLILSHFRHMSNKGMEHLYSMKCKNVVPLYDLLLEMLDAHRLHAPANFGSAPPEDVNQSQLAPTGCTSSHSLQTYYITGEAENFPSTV

O=C1C2(Cl)C3(Cl)C4(Cl)C(Cl)(Cl)C5(Cl)C3(Cl)C1(Cl)C5(Cl)C24Cl (stereo not given)
active: [3] 19.2 µM and 46.6 µM and 26 µM
inactive: [1] | [2] | [4]

CC12CC1(C)C(=O)N(c1cc(Cl)cc(Cl)c1)C2=O (stereo not given)
inactive: [1] | [3] | [5]

CC(C)OC(=O)Nc1ccccc1
inactive: [6] | [7] | [8]

CCCCCCCCCl
inactive: [1]

CCOC(=O)Nc1cccc(OC(=O)Nc2ccccc2)c1
inactive: [1] | [7] | [8] | [9] | [5]

CCC1(c2ccc(N)cc2)CCC(=O)NC1=O (stereo not given)
inactive: [10] | [7] | [8] | [3]

Fc1ccc(C2(Cn3cncn3)OC2c2ccccc2Cl)cc1 (stereo not given)
active: [7] 39.5 µM | [8] 23.7 µM | [11] 12.7 µM | [9] 27.3 µM | [5] 14.9 µM
inactive: [1] | [10]

O=C(CCl)CCl
inactive: [10]

Cl/C=C\C[N+]12CN3CN(CN(C3)C1)C2
active: [1] 1.43 µM | [3] 76.6 µM | [9] 11.6 µM
inactive: [7] | [8] | [5]

CCNc1nc(NC(C)(C)C)nc(SC)n1
inactive: [1]

N#CCCO
inactive: [1]

COc1cc(OC)nc(NC(=O)NS(=O)(=O)c2ncccc2C(=O)N(C)C)n1
inactive: [1] | [7] | [8] | [11] | [9] | [5]

CCCCOCCOC(C)=O
inactive: [7] | [8]

CCC(C)(C)c1ccc(O)c(C(C)(C)CC)c1
inactive: [2] | [10] | [7] | [8] | [9] | [5]

CC(C)C1CCC(Cc2ccc(Cl)cc2)C1(O)Cn1cncn1 (stereo not given)
inactive: [10] | [7] | [8] | [5]
active: [1] 10.3 µM | [9] 11.7 µM

C[C@@H]1C[C@@H]([C@H](O)CC2CC(=O)NC(=O)C2)C(=O)[C@@H](C)C1
inactive: [1] | [5]

O=S(=O)(c1ccc(Cl)cc1)c1ccc(Cl)cc1
inactive: [6] | [7] | [8] | [11] | [9] | [5]

CC(C)(C)c1cc(O)ccc1O
inactive: [10] | [7] | [8]

CC(C)c1ccc(CO)cc1
inactive: [10]

Cc1ccccc1C(=O)Nc1cccc(OC(C)C)c1
inactive: [1] | [7] | [8] | [11] | [3] | [9]

CC(C)(C)CC(C)(C)c1ccc(O)cc1
inactive: [12]
